Test results published in PubChem BioAssay AID1159614 (National Center for Advancing Translational Sciences (NCATS), 2016).
In all, about 45,000 compounds went through this assay and about 65 (0.1%) were called active. The call rests on the fitted dose curve; in most records, active means well fitted activation curve with a large enough effect; inconclusive means small, poorly fitted or top-dose-only effect; inactive means no such curve, though single readings can be large or run the other way. The entries come from a sample that favours actives as a whole.

Each compound was assayed against Galactocerebrosidase (Homo sapiens) (UniProt P54803) (assay: A Novel Cell-Based Assay to Identify Small Molecules for B -Galactocerebrosidase). Settings: 145M-Twi-hGALC-G270D cells (Twitcher mouse brain line with human GALC G270D), HMU-beta-Gal fluorescence, 48 h; series mostly up to 57.5 µM.
Sequence of Galactocerebrosidase (Homo sapiens) (P54803 whole entry G286D): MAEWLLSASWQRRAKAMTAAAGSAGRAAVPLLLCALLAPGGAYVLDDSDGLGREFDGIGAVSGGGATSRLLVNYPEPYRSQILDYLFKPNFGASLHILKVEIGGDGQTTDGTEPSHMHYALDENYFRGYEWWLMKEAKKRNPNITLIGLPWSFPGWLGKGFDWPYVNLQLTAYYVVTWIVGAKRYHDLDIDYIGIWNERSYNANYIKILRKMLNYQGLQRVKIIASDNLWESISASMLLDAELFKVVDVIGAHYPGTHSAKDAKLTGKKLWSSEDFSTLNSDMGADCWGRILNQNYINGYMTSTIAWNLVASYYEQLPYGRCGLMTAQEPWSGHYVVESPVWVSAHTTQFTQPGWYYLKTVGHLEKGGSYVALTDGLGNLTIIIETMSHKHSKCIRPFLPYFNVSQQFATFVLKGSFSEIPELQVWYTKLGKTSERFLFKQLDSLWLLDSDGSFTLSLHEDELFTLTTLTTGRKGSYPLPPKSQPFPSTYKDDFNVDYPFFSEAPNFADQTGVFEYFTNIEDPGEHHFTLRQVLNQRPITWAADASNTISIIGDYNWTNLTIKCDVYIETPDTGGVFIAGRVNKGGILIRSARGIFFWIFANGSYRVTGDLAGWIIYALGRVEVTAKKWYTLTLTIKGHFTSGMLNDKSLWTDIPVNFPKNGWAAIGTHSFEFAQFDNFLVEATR
Source text: Lysosomal storage diseases (LSDs) are caused by genetic mutations in genes encoding proteins important for normal lysosomal function. Globoid cell leukodystrophy (GLD), mostly known as Krabbe disease, is a prototype of the neurological LSDs caused by deficiency of beta-galactocerebrosidase (GALC). In brain specimens of GLD patients, psychosine levels are substantially elevated. At elevated concentrations, psychosine becomes cytotoxic to neuronal cells, particularly to oligodendrocytes (OLG), neural cells responsible for myelin formation. Therefore, the biochemical disturbances in GLD are manifested by different degrees of brain demyelination resulting in a broad spectrum of neurological manifestations. Most of the FDA-approved therapies are based on enzyme replacement therapeutic (ERT) agents, which treat non-neurological symptoms of Gaucher disease, Fabry disease, few mucopolysaccharidoses and Pompe disease. Unfortunately, in GLD, a primarily neurological LSD, ERT agents, as large molecular weight molecules unable to cross the blood-brain barrier, which makes this an inefficacious therapeutic approach. In GLD, increasing the residual GALC activity just above the critical threshold (~10% of wild type enzymatic activity), the cytotoxic levels of psychosine will be reduced, avoiding the OLGs apoptosis and the subsequent demyelination process. This will translate in disease stabilization and amelioration of GLD patient symptoms.
A cell-based assay in 1,536-well plate format was developed to implement a quantitative high-throughput screening (qHTS) assay using GLD-disease relevant cells to identify small molecules that produce enhancements of the residual enzymatic activity levels of mutants GALC found and prevalent in GLD patients. Compounds that are active may therefore have some therapeutic application for GLD. After the treatment of live cells for a determined period, using a fluorescent GALC specific substrate, the mutant residual GALC activity is measured. This cell-based qTHS assay was used to screen part of the MLPCN library for small molecule able to increase the mutant GALC enzymatic activity. In this assay, increased fluorescent signal corresponds to enhanced levels of mutant GALC residual enzymatic activity. Activation is the desired outcome for this assay.
NIH Chemical Genomics Center [NCGC]
NIH Molecular Libraries Probe Centers Network [MLPCN]
Assay Submitter (PI): Gustavo Maegawa MD,PhD, University of Florida, Gainesville, FL
2)#Two cell lines were established for the assay: 145M-Twi-hGALC-G270D (brain-derived Twitcher cell line stably expressing human GALC-G270D) and 145M-Twi-hGALC-WT (same 145M-Twi stably expressing human GALC wild type). The Twitcher is the murine C57B/6 model for GLD with naturally occurring homozygous nonsense GALC mutation. The 145M-Twi cell line was established at Maegawa lab (Ribbens J et al 2014).
a.#Media: DMEM/F12 (1:1) with 10% fetal bovine-serum (FBS) with penicillin/streptomycin (PS-1X - 100 I.U./mL of penicillin+100 ug/mL of streptomycin).
b.#The 6-Hexadecanoylamino-4-methylumbelliferyl-b-D-galactoside (HMU-B-gal) substrate was prepared as per Wiederschain et al 1992. Using 20-mL borosilicate tubes, 2.20 mg of HMU-b-Gal was added in each tube to prepare substrate-film with a final air-nitrogen stream evaporation to remove all diluent solvents.
c.#The HMUb-Gal substrate buffer consists of 0.2 M Na2HPO4 (sodium phosphate dibasic)/ 0.1 M Citric Acid with the pH adjusted to 5.2 using HCl. Sodium Azide at 0.02% and Sodium Taurocholate (NaTC) at 1 mg/mL were added to this substrate buffer.
d.#The HMU-b-Gal stopping buffer consist of 0.5 M NaHCO3 (sodium bicarbonate) /0.5 M Na2CO3 (sodium carbonate). […] Triton X-100 at 0.25% was added.
4)#Preparation of HMU-b-Gal substrate tubes
Adding 18.6 mL of the HMUb-Gal substrate buffer to each 20-mL tube (2.20 mg of HMU-b-Gal) will reach a concentration of 0.2 mM. Vortex well the tube until the solution is fully homogenized (clear cloudy solution). […]
Further: nearly all actives have a fitted effect of over 65% in size.

Potency, inactive:
Cc1ccc(OCCn2c(CNc3ccccc3C)nc3ccccc32)cc1
Cc1nn(C)c2c1c(C(F)(F)F)cc(=O)n2C(C)C(=O)NCc1ccc(Cl)cc1 (stereo unspecified)
CCOCCCn1c(SCC(=O)Nc2ccc(CC)cc2)nc2ccccc2c1=O
C=Cc1ccc(Cn2c(C(=O)OC)cc3sc(C)cc32)cc1
COc1ccc(CCNC(=O)Cn2c(=O)n(-c3ccccc3)c(=O)c3c(C)c(C)sc32)cc1OC
O=C(NC1CCN(Cc2ccccc2)CC1)c1ccc(Cn2c(=O)c3ccccc3n(Cc3cccc(F)c3)c2=O)cc1
CC1CCCN(c2cc3c(cc2F)c(=O)c(S(=O)(=O)c2cccc(Cl)c2)cn3Cc2ccccc2)C1 (stereo unspecified)
Cc1nc(N2CCOCC2)c2c(C(=O)NCc3cccc(Cl)c3)c(C)oc2n1
O=C(Nc1ccc(S(=O)(=O)N2CCC(c3nc4ccccc4s3)CC2)cc1)c1ccccc1F
Cc1ccc(N(CC(=O)NCC(C)c2ccccc2)S(=O)(=O)N(C)C)cc1 (stereo unspecified)
COc1ccc(-n2ccn(CC(=O)Nc3ccc(C)c(C)c3)c(=O)c2=O)cc1OC
CCCc1nn2c(=O)cc(COC(=O)c3ccc(NC(=O)C(C)Oc4ccccc4)cc3)nc2s1 (stereo unspecified)
CCCSc1nc2sc3c(c2c(=O)n1-c1cccc(Br)c1)CC(C)(C)OC3
Cc1nn(C(C)C(=O)Nc2ccc(C(C)C)cc2)c(=O)c2c1sc1ccccc12 (stereo unspecified)
Cc1cc(C)c(NC(=O)CSc2nc3nccnc3c(=O)n2CCc2c[nH]c3ccccc23)c(C)c1
O=C(CSc1nc(Nc2ccc(F)c(F)c2)c2ccccc2n1)c1ccc(Cl)cc1
CCn1c2c(c(=O)n3ncc(C(=O)N4CCN(c5ccccc5)CC4)c13)CN(Cc1ccc(OC)cc1)CC2
CC(=O)Nc1c(C)nn(-c2ccccc2)c1N1CCC(C(=O)Nc2cc(Cl)ccc2C)CC1
Cc1cc(C)c(-c2n[nH]c3c2C(c2ccccc2F)N(CCO)C3=O)c(O)c1 (stereo unspecified)
Cc1ccc(C)c(CN2C(=O)c3ccccc3S(=O)c3ccc(C(=O)N4CCOCC4)cc32)c1 (stereo unspecified)
COc1ccc(CCNC(=O)c2cc3cccc4c3n2CC(C)S4)c(OC)c1OC (stereo unspecified)
Oc1ccc(-c2nc3ccc(Cl)cn3c2Nc2ccc3c(c2)OCO3)cc1
COc1ccc(S(=O)(=O)N2CCN(c3ccc(F)cc3)CC2)cc1-c1noc(C)n1
O=C(NCc1ccccc1Cl)C1CCN(c2ncnc3c2nc2n3CCCCC2)CC1
Cc1ccc(C)c(Oc2c(C(F)(F)F)oc3c(CN4CCN(C)CC4)c(O)ccc3c2=O)c1
CCc1cccc(C)c1NS(=O)(=O)c1c(C)nc2sccn2c1=O
CCOC(=O)c1c(-c2ccc(OC)cc2)oc2ccc(OCc3ccc(C(=O)OC)cc3)cc12
O=C(O)c1ccc2c(c1)N(Cc1ccc(F)cc1)C(=O)c1ccccc1S2=O (stereo unspecified)
CCNC(=O)c1cc2n(n1)CCCN(Cc1ccc(C)cc1)C2=O
COc1ccccc1CN1CCC(CNC(=O)c2cnn(-c3cccc(Cl)c3)c2C2CCN(C(=O)OC(C)(C)C)CC2)CC1
Cc1cc(NS(=O)(=O)c2ccc3oc(=O)c4ncn(C)c4c3c2)ccc1Br
Cc1cccc(OCCSc2nc3ccccc3n2CC(=O)N2CCCCC2)c1C
CN1C(=O)c2ccccc2Sc2ccc(NC(=O)Cc3ccc(Cl)cc3)cc21
CCc1ccc(NC(=O)CCS(=O)(=O)c2cc3c(cc2Cl)NC(=O)CO3)cc1
COc1cccc(CN2CCc3nc(SCC(=O)Nc4ccccc4)[nH]c(=O)c3C2)c1
Cc1ccccc1-c1nc(CS(=O)(=O)CC(=O)Nc2cc(Cl)cc(Cl)c2)c(C)o1
CCc1nnc(SCC(=O)Nc2cc(OC)ccc2OC)nc1CC
O=C(NCCCO)c1nn(-c2ccc(Cl)cc2)nc1CO
Cn1nnc2c(N3CCN(c4ccccc4)CC3)ncnc21
CN1CCN(C(CNC(=O)c2ccccc2F)c2ccc3c(c2)OCO3)CC1 (stereo unspecified)
COc1ccc(CNC(=O)c2ccc3c(O)c(S(=O)(=O)c4ccccc4)c(=O)[nH]c3c2)cc1
CCC(=O)Nc1cccc(C(=O)OCc2cc(=O)n3nc(CC)sc3n2)c1
Cc1cccc(OCCSc2nc3ccc(NC(=O)COc4ccccc4C)cc3s2)c1
Cc1cccc(CSc2nc3ccncc3n2CC(=O)N(C)C2CCCCC2)c1
Cc1ccccc1CSc1nc(-c2ccccc2)nc2c1Cc1c(CO)cnc(C)c1O2
O=C(Nc1nc2c(s1)CCCC2)c1ccccc1F
COc1ccc(CNC(=O)CSc2n[nH]c(-c3ccc(F)cc3)n2)cc1
COc1ccc(CNS(=O)(=O)c2ccc(-c3cnc(C4CC4)o3)cc2)cc1
CCc1nc2ccc(C(=O)N3CCN(c4cc(Cl)ccc4C)CC3)cc2nc1CC
Cc1ccc(NC(=O)c2ccc(CN3CC(=O)N4CCCCC4C3=O)cc2)c(Cl)c1 (stereo unspecified)
COc1cccc(NC(=O)Nc2ccc3c(c2)N(C)C(=O)c2ccccc2S3)c1
COc1ccccc1-c1nnc(SCC(N)=O)o1
Cc1cccc(C(=O)Nc2ccc(S(=O)(=O)N3CCCCC3c3cccnc3)cc2)c1 (stereo unspecified)
CCc1ccc(NC(=O)c2sc3nc4c(cc3c2N)CN(CC)CC4)cc1
Cc1ccccc1NC(=O)CN1C(=O)C(C)(C)c2ccccc21
Cc1ccc(C(=O)Nc2ccc(OCc3cc(=O)n4c5c(sc4n3)CCCC5)cc2)cc1
COc1ccc(NC(=O)CSc2nccn2Cc2ccc3c(c2)OCO3)cc1
CCOC(=O)c1c(S(=O)(=O)N2CCC(C(=O)NCc3ccccc3OC)CC2)c(C)n(C)c1C
O=C(Nc1ccccc1Br)c1cc(CN2CCCC2)on1
COc1ccc(S(=O)(=O)NCc2cccn2Cc2cccc(C)c2)cc1Cl
Cc1cccc(Cn2c(=O)n(CCC(=O)NCCc3ccc(Cl)cc3)c(=O)c3sccc32)c1
Cc1noc2ncnc(NCc3ccccc3Cl)c12
CCOc1ccc(CCNC(=O)CN(c2ccc(C)cc2)S(=O)(=O)N(C)C)cc1OCC
COc1ccc(C)cc1NC(=O)CCc1c(C)nn(-c2ccc(N3CCOCC3)nn2)c1C
CCc1ccc(N2C(=O)CN(S(=O)(=O)CC)CC2(C)C(=O)NC2CCCCC2)cc1 (stereo unspecified)
Cc1ccc(Cc2nc3ccccc3nc2SCC(=O)Nc2cccc(C(F)(F)F)c2)cc1
Cc1ccc(-n2c(SCC(=O)c3ccccc3)nc3c([nH]c4ccccc43)c2=O)cc1
CC(=O)OC1=C(C(C)=O)N(Cc2ccccc2)S(=O)(=O)c2ccccc21
Brc1cccc(-c2nnn3c2nc(NC2CCCCC2)c2ccccc23)c1
Cc1cccc(N2CCN(C(=O)CCSCc3ccccc3F)CC2)c1C
COc1ccc(-c2c(C)nn3c(N4CCC(C(=O)NCCC(C)C)CC4)cc(C)nc23)cc1OC
Cc1cccc(NC(=O)Cn2c(=O)n(CCC(C)C)c(=O)c3cccnc32)c1
O=[N+]([O-])c1cc(-c2nc(-c3ccccc3)no2)ccc1NCc1ccco1
Cc1cc(NC(=O)c2ccc(-c3ccc(Cl)cc3)o2)cc(-c2nc3ncccc3o2)c1O
CCN(CC)c1ccc(NC(=O)Cn2nc3c(cc2=O)CCCC3)c(C)c1
Oc1c(C(c2ccccc2Cl)N2CCOCC2)sc2nc(-c3ccco3)nn12 (stereo unspecified)
